The whole screen tested about 350,000 compounds, of which about 990 (0.28%) were called active. Not shown: some 2% with an inconclusive outcome. For the sample, actives were picked, then their nearest neighbours and some compounds at random. A number with no mark means an inactive call. The call rests on the fitted dose curve; in most records, active means well fitted inhibition curve with a large enough effect; inconclusive means small, poorly fitted or top-dose-only effect; inactive means no such curve, though single readings can be large or run the other way.
What follows are molecules tested against Tyrosyl-DNA phosphodiesterase 1 (Homo sapiens) (UniProt Q9NUW8) (assay: qHTS Assay for Inhibitors of Tyrosyl-DNA Phosphodiesterase (TDP1)). Settings: recombinant TDP1, AlphaScreen DNA substrate cleavage; series mostly up to 130 µM; activity change, negative = inhibition: at the top concentration.
Sequence of Tyrosyl-DNA phosphodiesterase 1 (Homo sapiens) (Q9NUW8 whole entry, looked up): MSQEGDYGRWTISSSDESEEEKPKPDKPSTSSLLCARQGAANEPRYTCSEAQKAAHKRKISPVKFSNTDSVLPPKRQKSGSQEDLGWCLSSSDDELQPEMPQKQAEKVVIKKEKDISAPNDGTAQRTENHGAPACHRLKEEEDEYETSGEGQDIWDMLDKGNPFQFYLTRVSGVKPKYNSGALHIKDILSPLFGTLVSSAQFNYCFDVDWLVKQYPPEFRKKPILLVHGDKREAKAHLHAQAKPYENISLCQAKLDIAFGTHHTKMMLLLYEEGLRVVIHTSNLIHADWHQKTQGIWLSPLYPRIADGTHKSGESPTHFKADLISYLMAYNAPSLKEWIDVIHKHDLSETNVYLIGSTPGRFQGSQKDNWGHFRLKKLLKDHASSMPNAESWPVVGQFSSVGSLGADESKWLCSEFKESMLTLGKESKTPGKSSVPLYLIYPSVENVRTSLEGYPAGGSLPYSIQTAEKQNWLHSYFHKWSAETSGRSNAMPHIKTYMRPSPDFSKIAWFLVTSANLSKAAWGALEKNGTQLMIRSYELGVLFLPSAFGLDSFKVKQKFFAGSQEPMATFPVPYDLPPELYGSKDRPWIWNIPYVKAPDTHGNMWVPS
In short: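 Compounds were preincubated with Tdp1 (1 nM final) for 15 min at room temperature before substrate (15 nM final) started a 5 min reaction; beads (10 ug/ml final) were then added for 10 min before AlphaScreen detection.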
Further: nearly all actives have a fitted effect of over 40% in size.
On the % scale 0 is the no-effect control and ±100 the full control effect; potency means the concentration at half of the fitted maximal effect.

Compared with `Oc1ccc(Cl)cc1C1C=C(c2ccc3c(c2)OCO3)NC(c2c(F)cccc2Cl)N1` (stereo not drawn), `Oc1ccc(Cl)cc1C1C=C(c2ccc3c(c2)OCO3)NC(c2ccc(F)c(Br)c2)N1` (stereo not drawn) is lower in “activity change, negative = inhibition” value: 3.95% for the first, 1.96% for the second.

Compared with `Cc1noc(C)c1-c1ccc2ncnc(NCc3ccc(F)c(F)c3)c2c1`, `CC(Nc1ncnc2ccc(-c3ccc4c(c3)OCO4)cc12)c1ccco1` (stereo not drawn) is higher in “activity change, negative = inhibition” value: 0.294% for the first, 5.01% for the second.

First: O=[N+]([O-])c1ccc(S(=O)(=O)N2CCN(c3nc(-c4ccccc4)nc4ccccc34)CC2)cc1
Second: Cc1cccc(N2CCN(C(=O)c3ccc4c(c3)CCN4S(=O)(=O)c3ccccc3)CC2)c1C
The “activity change, negative = inhibition” value of the first is lower: 2.79% for the first, 6.98% for the second.

Going from `COc1ccc(CCNc2ncnc3c2cnn3-c2ccc(C)cc2)cc1` to `COc1ccc(Cc2nc3ccc(C(=O)NCc4ccccc4Cl)cc3o2)cc1`, the “activity change, negative = inhibition” value rises from 2.6% to 2.96%.

First: CC(O)c1nc2ccccc2n1Cc1ccc([N+](=O)[O-])cc1 (stereo not drawn)
Second: CCc1cccc(C)c1N(C(=O)Cn1c(CO)nc2ccccc21)C(C)COC (stereo not drawn)
The “activity change, negative = inhibition” value of the first is lower: 0% for the first, 4.37% for the second.

Going from `COc1ccc(S(=O)(=O)Nc2cccc3cccnc23)c(N)c1` to `O=C(Nc1cccc2cccnc12)C(F)(F)F`, the “activity change, negative = inhibition” value falls from 2.13% to -5.28%.

Going from `COc1ccccc1NC(=O)C(=O)c1cc(C)n(-c2ccccc2F)c1C` to `Cc1cccc(N2CCN(c3ccc(C(=O)O)cc3NC(=O)c3ccccc3F)CC2C)c1` (stereo not drawn), the “activity change, negative = inhibition” value falls from 0% to -2.63%.

Compared with `CCCOc1ccc(NC(=O)CC2C(=O)N(c3ccccc3)C(=O)N2Cc2ccco2)cc1` (stereo not drawn), `COc1ccc(C(=O)N(Cc2ccccc2)Cc2ccc(OC)c(COc3ccc(NC(C)=O)cc3)c2)c(O)c1` is lower in “activity change, negative = inhibition” value: 8.45% for the first, -3.45% for the second.

Going from `Cc1cc(C)c(C#N)c(N2CCC(C(N)=O)CC2)n1` to `COC(=O)c1ccc(NC(=O)CCc2c(C)nn(-c3ccc(N4CCCC4)nn3)c2C)cc1`, the “activity change, negative = inhibition” value rises from 2.35% to 4.54%.

Compared with `CCCCCCC1(C)NC(c2ccc3c(c2)OCO3)=CC(c2ccccc2O)N1` (stereo not drawn), `CC(=O)Nc1cccc(NC(=O)CSc2nccn2Cc2ccc3c(c2)OCO3)c1` is higher in “activity change, negative = inhibition” value: 1.74% for the first, 11% for the second.

First: COc1ccc(Nc2cc(C(=O)NCCCN(C)c3ccccc3)c3ccccc3n2)c(OC)c1
Second: CN(C)c1ccc(C(=O)NCC(=O)OC(C(=O)Nc2cc(C(F)(F)F)ccc2Cl)c2ccccc2)cc1 (stereo not drawn)
The “activity change, negative = inhibition” value of the first is higher: 5.69% for the first, -8.84% for the second.

First: Cc1ccc(NC(=O)CCCn2c(=O)c3cccn3c3ccccc32)cc1Cl
Second: O=C(O)c1ccc2c(c1)N(Cc1ccc(F)cc1)C(=O)c1ccccc1S2=O (stereo not drawn)
The “activity change, negative = inhibition” value of the first is higher: 5.2% for the first, 2.6% for the second.

First: O=C1c2ccccc2C(=O)N1c1ccc(S(=O)(=O)N2CCOCC2)c2ccccc12
Second: O=C(NCc1ccc2c(c1)CCN2C(=O)c1ccccc1)Nc1cc(F)ccc1F
The “activity change, negative = inhibition” value of the first is lower: 2.45% for the first, 8.11% for the second.

Compared with `CCOC(=O)C1=NOC(Cn2cc(C(C)=O)c(=O)[nH]c2=O)C1` (stereo not drawn), `CCOC(=O)C1=C(C)N=C2c3ccccc3C(=O)C2C1c1ccc(Br)cc1` (stereo not drawn) is higher in “activity change, negative = inhibition” value: 1.27% for the first, 5.56% for the second.

First: CCOC(=O)N1CCc2c(sc(NCc3cccc(F)c3)c2C(=O)Nc2ccccc2OCC)C1
Second: CCOc1cccc(C(=O)Nc2nnc(S(=O)(=O)N(C)c3ccc(C)cc3)s2)c1
The “activity change, negative = inhibition” value of the first is higher: 6.63% for the first, 0% for the second.

Going from `CCC1(C)CC(=O)c2c(ccc3oc(C(=O)Nc4ccc(C(C)=O)cc4)c(C)c23)O1` (stereo not drawn) to `COc1ccc(NC(=O)c2sc3nc[nH]c(=O)c3c2C)cc1`, the “activity change, negative = inhibition” value rises from 5.06% to 5.5%.

Going from `CC(C)COC(=O)c1ccc(NC(=O)C2C3C=CC(C3)C2C(=O)O)cc1` (stereo not drawn) to `COC(=O)c1cc(NC(=O)C2C3C=CC(C3)C2C(=O)O)cc(C(=O)OC)c1` (stereo not drawn), the “activity change, negative = inhibition” value rises from 0.957% to 5.21%.

Compared with `O=C(CNC(=O)c1ccc(Cl)c(C(F)(F)F)c1)OC(C(=O)Nc1cc(C(F)(F)F)ccc1Cl)c1ccccc1` (stereo not drawn), `Cc1ccc(S(=O)(=O)NC(N)=NCCC[C@@H](NC(=O)CNC(=O)c2ccccc2)C(=O)Nc2cc(C(F)(F)F)ccc2Cl)cc1` is higher in “activity change, negative = inhibition” value: -0.621% for the first, -0.119% for the second.

Compared with `O=C(CCC1CCCN(C(=O)Cc2ccc(F)cc2)C1)N1CCN(c2ccccn2)CC1` (stereo not drawn), `O=C(CCC1CCCN(C(=O)c2ccc(F)c(F)c2)C1)N1CCN(c2ccccn2)CC1` (stereo not drawn) is higher in “activity change, negative = inhibition” value: 0% for the first, 2.69% for the second.

First: CCCS(=O)(=O)Nc1cccc(-c2cn3ccsc3n2)c1
Second: CC(=O)NC(c1cccs1)c1cc(Cl)c2cccnc2c1O (stereo not drawn)
The “activity change, negative = inhibition” value of the first is higher: 5.41% for the first, 0.553% for the second.

Going from `O=C(NCc1nnc(C(=O)Nc2ccc(C(F)(F)F)cc2Cl)o1)c1ccccc1` to `O=C(NCCCO)C(=O)Nc1c2c(nn1-c1ccccc1)CSC2`, the “activity change, negative = inhibition” value rises from -0.245% to 7.79%.

In the case of `CO[C@@]12[C@@H](COC(N)=O)C3=C(C(=O)C(C)=C(N)C3=O)N1C[C@@H]1N[C@@H]12`, the Potency is reported as 35.5 µM (active).
In the case of `CCOCN(C(=O)Cn1c(C(C)O)nc2ccccc21)c1c(C)cccc1CC` (stereo not drawn), the Potency is reported as 89.1 µM (active).
With `N#Cc1c(N2CCCCC2)nc(N)c2c(N)nc(SCC(=O)O)cc12` the Potency was 50.1 µM (active).
With `O=C1CCCC2=C1[C@@]1(CCC(c3ccccc3)C1)N=C(Nc1nc3ccccc3o1)N2` (stereo partly drawn) the Potency was “inactive”.
`CCOC(=O)C1=NO[C@@]2(C=C(Br)C(=O)[C@H]3O[C@H]32)C1` was tested, and the Potency was 8.91 µM (active).
For `CC(=O)NS(=O)(=O)c1ccc(NC(=O)C2C3C=CC(C3)C2C(=O)O)cc1` (stereo not drawn), the Potency was 79.4 µM (active).
In the case of `C=Cc1ccc(C(=O)N2CCCC(CCC(=O)N3CCN(c4ccccn4)CC3)C2)cc1` (stereo not drawn), the Potency is reported as 1.26 µM (active).
For `O=c1[nH]c(=S)[nH]c2[nH]c(=S)[nH]c12`, the Potency was 8.91 µM (active).
`CCOC(=O)C1=C(C)c2ccccc2OC1C(=O)OCC` (stereo not drawn) was tested, and the Potency was “inactive”.
For `C=C1c2cccc(OC)c2O[C@H](C(=O)OCC)[C@@H]1CCCCCC`, the Potency was 35.5 µM (active).

With `O=C(O)CSc1ccc(S(=O)(=O)N2CCCC2)cn1` the “activity change, negative = inhibition” value was -0.365% [at 56.1 µM].

From PubChem BioAssay AID485290 (National Center for Advancing Translational Sciences (NCATS), 2010)
